Data on 7 compounds can be found in paper PMC11062922 (Nature Chemical Biology, 2023).

Holding throughout (parameters): species or system human, MV4-11 + K-562 + COLO205 + SK-N-BE2 + OVCAR-8
The subject of one assay is ADCK3. The note with it: read-out: apparent Kd, n = 1.
The next assay deals with ADCK1. The note with it: read-out: apparent Kd, n = 1.
The next assay concerns CAMK4. Particulars: read-out: apparent Kd; compound concentrations: 100 nM and 1000 nM (sheet 'Samples'), CATDS: 0.15107138054909999; n = 1.
A further assay relates to FLT3. Particulars: read-out: apparent Kd; compound concentrations: 100 nM and 1000 nM (sheet 'Samples'), CATDS: 0.830735386752396; n = 1.
The test system of another assay is MAP2K2. The note with it: read-out: apparent Kd; compound concentrations: 100 nM and 1000 nM (sheet 'Samples'), CATDS: 0.139234608718731; n = 1.
The next assay has as its system PDGFRB. Particulars: read-out: apparent Kd; compound concentrations: 100 nM and 1000 nM (sheet 'Samples'), CATDS: 0.32052418925239901; n = 1.
Another assay has as its system CIT. Particulars: read-out: apparent Kd; compound concentrations:100 nM and 1000 nM (sheet 'Samples'); n = 1.
The next assay has as its system CSNK1D. Particulars: read-out: apparent Kd; compound concentrations:100 nM and 1000 nM (sheet 'Samples'); n = 1.
The subject of another assay is CSNK1E. The note with it: read-out: apparent Kd; compound concentrations:100 nM and 1000 nM (sheet 'Samples'); n = 1.
In another assay the test system is T1, DJA1.
T1 construct: gene DNAJA1
Particulars: read-out: apparent Kd; compound concentrations:100 nM and 1000 nM (sheet 'Samples'); n = 1.

The test system of the next assay is GAK. Particulars: read-out: apparent Kd; compound concentrations:100 nM and 1000 nM (sheet 'Samples'); n = 1.
In a further assay the test system is IARS. The note with it: read-out: apparent Kd; compound concentrations:100 nM and 1000 nM (sheet 'Samples'); n = 1.
The subject of the next assay is PIK3CD. The note with it: read-out: apparent Kd, n = 1.
Another assay relates to PRKACB. The note with it: read-out: apparent Kd; compound concentrations:100 nM and 1000 nM (sheet 'Samples'); n = 1.
The next assay has as its system PRKCD. Particulars: read-out: apparent Kd; compound concentrations:100 nM and 1000 nM (sheet 'Samples'); n = 1.
Another assay relates to PRKCQ. The note with it: read-out: apparent Kd; compound concentrations:100 nM and 1000 nM (sheet 'Samples'); n = 1.
The subject of another assay is PRKD2. The note with it: read-out: apparent Kd; compound concentrations:100 nM and 1000 nM (sheet 'Samples'); n = 1.
For a further assay, the system named is PRKD3. Particulars: read-out: apparent Kd; compound concentrations:100 nM and 1000 nM (sheet 'Samples'); n = 1.
A further assay concerns TNIK. The note with it: read-out: apparent Kd; compound concentrations:100 nM and 1000 nM (sheet 'Samples'); n = 1.
For the next assay, the system named is TAOK1. The note with it: read-out: apparent Kd; compound concentrations:100 nM and 1000 nM (sheet 'Samples'); n = 1.
In the next assay the test system is GALK1. The note with it: read-out: apparent Kd; compound concentrations: 100 nM and 1000 nM (sheet 'Samples'), CATDS: 0.119899430557505; n = 1.
The subject of the next assay is MAPK14. The note with it: read-out: apparent Kd; compound concentrations: 100 nM and 1000 nM (sheet 'Samples'), CATDS: 0.15490410585255601; n = 1.
For the next assay, the system named is MAPK1. Particulars: read-out: apparent Kd; compound concentrations: 100 nM and 1000 nM (sheet 'Samples'), CATDS: 0.12427254642557201; n = 1.
The next assay has as its system PIM2. Particulars: read-out: apparent Kd; compound concentrations: 100 nM and 1000 nM (sheet 'Samples'), CATDS: 0.117779820663657; n = 1.
A further assay relates to STK16. Particulars: read-out: apparent Kd; compound concentrations: 100 nM and 1000 nM (sheet 'Samples'), CATDS: 0.13061388910889801; n = 1.
In the next assay the test system is AKT3. The note with it: read-out: apparent Kd, compound concentrations: 100 nM and 1000 nM (sheet 'Samples'), n = 1.
The next assay concerns MAP2K5. Particulars: read-out: apparent Kd; compound concentrations: 100 nM and 1000 nM (sheet 'Samples'), CATDS: 0.16534591084459199; n = 1.
The subject of another assay is NQO1. Particulars: read-out: apparent Kd, compound concentrations: 100 nM and 1000 nM (sheet 'Samples'), n = 1.
The next assay deals with TNK1. Particulars: read-out: apparent Kd; compound concentrations: 100 nM and 1000 nM (sheet 'Samples'), CATDS: 0.23807616191270001; n = 1.
The next assay concerns CDK13. The note with it: read-out: apparent Kd; compound concentrations: 100 nM and 1000 nM (sheet 'Samples'), CATDS: 0.20413342280503199; n = 1.
Setting [1] is: compound concentrations:100 nM and 1000 nM (sheet 'Samples').

Molecules are shown by their SMILES. Read-outs that look alike come from different tables or passages of the source.

On to `O=C(Nc1cccc(-c2nn3ncccc3c2-c2ccnc(Nc3cccc(C(F)(F)F)c3)n2)c1)c1c(F)cccc1F` [GSK299495A], for which the potency estimated from few doses in the assay with ADCK3 (compound concentrations: 100 nM and 1000 nM (sheet 'Samples'), CATDS: 1) is 0.233 µM.

`COc1cc(Nc2ncc(-c3ccccc3)o2)cc(OC)c1` [GW631581B]: the potency estimated from few doses was 1.65 µM with ADCK1 (compound concentrations: 100 nM and 1000 nM (sheet 'Samples'), CATDS: 0.14545775949077999); 1.41 µM with CAMK4; 0.00816 µM in the assay with FLT3; 2.01 µM in the assay with MAP2K2; 0.0854 µM with PDGFRB.

As to `Cc1n[nH]c2ccc(-c3cc(OC[C@@H](N)Cc4ccccc4)cnc3-c3ccoc3)cc12.Cc1n[nH]c2ccc(-c3cc(OC[C@@H](N)Cc4ccccc4)cnc3-c3ccoc3)cc12.O=C(O)C(F)(F)F.O=C(O)C(F)(F)F` [GSK507358A], the potency estimated from few doses with ADCK1 (setting [1]) is 1.14 µM; in the assay with CIT it was 1.12 µM; in the assay with CSNK1D, 0.711 µM; in the assay on CSNK1E it was 1.16 µM; in the assay with DJA1 it was 0.89 µM; with GAK, 1.5 µM. The potency estimated from few doses in the assay with IARS is 2.08 µM; in the assay on PIK3CD (setting [1]), 0.108 µM; with PRKACB, 1.74 µM; in the assay with PRKCD, 1.51 µM; in the assay with PRKCQ, 1.58 µM; in the assay on PRKD2 it was 0.69 µM. Besides, the results for the potency estimated from few doses with PRKD3 and in the assay with TNIK were 0.353 µM and 0.141 µM, respectively.

In the case of `COc1cc2ncn(-c3cc(OCC4CCCCC4)c(C(N)=O)s3)c2cc1OC` [GSK204559A], the potency estimated from few doses in the assay on ADCK3 (setting [1]) is 1.06 µM; in the assay with PIK3CD (setting [1]) it was 0.19 µM; in the assay with TAOK1, 1.46 µM.

As to `Cc1ccc(NC(=O)c2ccnc(N3CCN(C)CC3)c2)cc1-c1ccc(C(=O)NCC2CC2)cc1` [GW775604X], the potency estimated from few doses with ADCK3 (compound concentrations: 100 nM and 1000 nM (sheet 'Samples'), CATDS: 0.117650755909267) is 1.66 µM; in the assay with GALK1, 1.57 µM; in the assay with MAPK14, 0.84 µM; in the assay on MAPK1 it was 1.43 µM; with PIK3CD (compound concentrations: 100 nM and 1000 nM (sheet 'Samples'), CATDS: 0.661841764967533) it was 0.059 µM; in the assay with PIM2, 1.65 µM. Besides, the potency estimated from few doses with STK16 is 1.25 µM.

Take `COc1cc2nccc(Nc3cccc(Oc4ccccc4)c3)c2cc1OC.Cl` [GW284543A]: the potency estimated from few doses with ADCK3 (compound concentrations: 100 nM and 1000 nM (sheet 'Samples'), CATDS: 0.252282452250228) is 0.949 µM; in the assay on AKT3 (CATDS: 0.185918724063731), 1.71 µM; in the assay on MAP2K5 it was 2.26 µM; in the assay with NQO1 (CATDS: 0.18486916507509299), 1.73 µM; in the assay on TNK1, 1.05 µM.

For `Cc1ccc(C)c(NC(=O)NC2CCN(c3ccnc(Nc4ccc(F)cc4)n3)C2)c1` (stereo not drawn) [GSK1379720A], the potency estimated from few doses in the assay on ADCK3 (compound concentrations: 100 nM and 1000 nM (sheet 'Samples'), CATDS: 0.42611261301479197) was 0.388 µM; in the assay with AKT3 (CATDS: 0.236310491034597), 1.13 µM; in the assay with CDK13 it was 1.63 µM; in the assay on NQO1 (CATDS: 0.22110563940730901), 1.33 µM.
